Data taken from PubChem BioAssay AID1159580 (chemical genetic matrix, 2015).
In all, about 5,500 compounds went through this assay and about 2,000 (36%) were called active. Roughly 18% stayed inconclusive and do not appear here. Cut-off read from the data, not from the text of the source: active = normalized growth mostly below about 0.91 (no sharp cut-off); inconclusive = no clear call, values can overlap the other calls; inactive = mostly above about 0.92. This is one part of the list.

Assay: chemical genetic growth profiling, strain panel (AID 1159580);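 note: tested at 20 µM; growth read once vehicle control cultures reached saturation at 30 °C; 1 = growth at the plate median or of vehicle wells; lower values mean less growth of the strain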
Details: S. cerevisiae deletion strains, growth OD

Measured: normalized growth

CC1=C(/C=C/C(C)=C/C=C/C(C)=C/C=C/C=C(C)/C=C/C=C(C)/C=C/C2=C(C)C(=O)CCC2(C)C)C(C)(C)CCC1=O
inactive: locus YAL021C, strain ccr4, active compounds read low 1.02 | locus YAL026C, strain drs2, active compounds read low 0.964 | locus YAL030W, strain snc1, active compounds read low 0.981 | locus YBL061C, strain skt5, active compounds read low 0.981 | locus YBR009C, strain hhf1, active compounds read low 0.941 | locus YBR023C, strain chs3, active compounds read low 0.987 | locus YBR171W, strain sec66, active compounds read low 0.975 | locus YBR231C, strain swc5, active compounds read low 0.982 | locus YBR279W, strain paf1, active compounds read low 0.989 | locus YCL011C, strain gbp2, active compounds read low 0.96 | locus YCL016C, strain dcc1, active compounds read low 1 | locus YCL061C, strain MRC1, active compounds read low 1.01 | locus YCL069W, strain vba3, active compounds read low 0.975 | locus YCR088W, strain abp1, active compounds read low 0.994 | locus YDL005C, strain med2, active compounds read low 0.981 | locus YDL040C, strain nat1, active compounds read low 0.978 | locus YDR001C, strain nth1, active compounds read low 0.986 | locus YDR069C, strain doa4, active compounds read low 0.996 | locus YDR137W, strain rgp1, active compounds read low 1.03 | locus YDR159W, strain sac3, active compounds read low 0.961 | locus YDR195W, strain ref2 0.944 | locus YDR297W, strain sur2, active compounds read low 0.995 | locus YDR334W, strain swr1, active compounds read low 0.982 | locus YDR335W, strain msn5, active compounds read low 0.992 | locus YDR392W, strain spt3, active compounds read low 0.92 | locus YEL003W, strain gim4, active compounds read low 0.979 | locus YEL037C, strain rad23, active compounds read low 0.971 | locus YEL061C, strain CIN8 (second series), active compounds read low 0.979 | locus YER015W, strain faa2, active compounds read low 0.984 | locus YER016W, strain bim1, active compounds read low 1.01 | locus YER111C, strain swi4, active compounds read low 0.963 | locus YER155C, strain BEM2 (second series), active compounds read low 0.973 | locus YFR010W, strain ubp6, active compounds read low 0.971 | locus YGL167C, strain pmr1, active compounds read low 0.978 | locus YGL173C, strain kem1, active compounds read low 0.99 | locus YGL227W, strain vid30, active compounds read low 0.971 | locus YGL240W, strain doc1, active compounds read low 1.01 | locus YGL253W, strain hxk2, active compounds read low 0.963 | locus YHR013C, strain ard1, active compounds read low 0.958 | locus YHR027C, strain rpn1, active compounds read low 0.997 | locus YHR142W, strain chs7, active compounds read low 1.01 | locus YJL092W, strain hpr5, active compounds read low 0.999 | locus YJL095W, strain BCK1 (second series), active compounds read low 1 | locus YJL115W, strain asf1, active compounds read low 0.98 | locus YJL129C, strain trk1, active compounds read low 0.989 | locus YJL154C, strain vps35, active compounds read low 0.975 | locus YJL164C, strain tpk1, active compounds read low 1.02 | locus YJL166W, strain qcr8, active compounds read low 1 | locus YJL187C, strain SWE1, active compounds read low 0.985 | locus YKL160W, strain elf1, active compounds read low 1.07 | locus YKR026C, strain gcn3, active compounds read low 0.977 | locus YKR091W, strain srl3, active compounds read low 0.985 | locus YLL001W, strain dnm1, active compounds read low 0.997 | locus YLL026W, active compounds read low 0.987 | locus YLL041C, strain sdh2, active compounds read low 0.998 | locus YLR027C, strain aat2, active compounds read low 1.01 | locus YLR221C, strain rsa3, active compounds read low 1.01 | locus YLR258W, strain gsy2, active compounds read low 0.982 | locus YLR262C, strain YPT6 (second series), active compounds read low 1.05 | locus YLR320W, strain mms22, active compounds read low 0.99 | locus YLR342W, strain FKS1, active compounds read low 0.983 | locus YLR357W, strain rsc2, active compounds read low 0.966 | locus YLR370C, strain arc18, active compounds read low 0.986 | locus YLR384C, strain iki3, active compounds read low 0.998 | locus YML120C, strain ndi1, active compounds read low 0.996 | locus YMR058W, strain fet3, active compounds read low 0.965 | locus YMR125W, strain sto1, active compounds read low 0.92 | locus YMR129W, active compounds read low 0.975 | locus YMR205C, strain PFK2, active compounds read low 0.937 | locus YMR231W, strain pep5, active compounds read low 0.987 | locus YNL071W, strain lat1, active compounds read low 0.99 | locus YNL209W, strain ssb2, active compounds read low 0.991 | locus YNL248C, strain rpa49, active compounds read low 1.03 | locus YNL322C, strain KRE1 (second series), active compounds read low 0.989 | locus YNR049C, strain mso1, active compounds read low 0.965 | locus YOR001W, strain rrp6, active compounds read low 1.03 | locus YOR070C, strain gyp1, active compounds read low 1.02 | locus YOR080W, strain dia2, active compounds read low 0.993 | locus YOR083W, strain WHI5, active compounds read low 1.05 | locus YOR106W, strain vam3, active compounds read low 0.986 | locus YOR265W, strain rbl2, active compounds read low 1.01 | locus YOR270C, strain vph1, active compounds read low 0.871 | locus YOR290C, strain snf2, active compounds read low 0.934 | locus YPL051W, strain arl3, active compounds read low 1.02 | locus YPL078C, strain atp4, active compounds read low 0.997 | locus YPL106C, strain sse1, active compounds read low 1.01 | locus YPL240C, strain hsp82, active compounds read low 1
